From the supplement of paper PMC10127200
Counter-ions that a name gives are not always drawn.

Assays:
Assay in all cases: Euclidean distance of Cell Painting phenotypic profile (signed KS, 77 features) to DMSO centroid (dimensionless distance); higher = stronger phenotypic change vs DMSO (phenoactivity)
Conditions in all cases: 48 h; 5 or 10 uM (library dependent)
[1] = test system: 786-O
How it was run: (§1)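 At 10 or 5 uM, as set by the library, and 0.1% DMSO final, compounds were applied for 48 h to five cancer lines and one healthy fibroblast line. Stained cells were imaged confocally at 20X in 9 fields per well, and Harmony extracted 77 features scored as signed Kolmogorov-Smirnov statistics against vehicle wells on the same plate. Profiles underwent plate-position correction, correlation weighting and replicate averaging at the top dose. Phenoactivity is the Euclidean distance from each such profile to the median vehicle profile.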

[2] = test system: A549
How it was run: as §1

[3] = test system: DU145
How it was run: as §1

[4] = test system: FB
How it was run: as §1

[5] = test system: HEPG2
How it was run: as §1

[6] = test system: OVCAR4
How it was run: as §1

| Structure (SMILES) | Euclidean distance [1] | Euclidean distance [2] | Euclidean distance [3] | Euclidean distance [4] | Euclidean distance [5] | Euclidean distance [6] |
| --- | --- | --- | --- | --- | --- | --- |
| Cc1cc(O)ccc1Cl [Chlorocresol] | 0.894 | 0.612 | 0.527 | 0.762 | 0.668 | 1.1 |
| C[C@@H]1CC[C@@]2(OC1)O[C@H]1C[C@H]3[C@@H]4CC=C5C[C@@H](O[C@@H]6O[C@H](CO)[C@@H](O[C@@H]7O[C@@H](C)[C@H](O)[C@@H](O)[C@H]7O)[C@H](O)[C@H]6O[C@@H]6O[C@@H](C)[C@H](O)[C@@H](O)[C@H]6O)CC[C@]5(C)[C@H]4CC[C@]3(C)[C@H]1[C@@H]2C [Dioscin] | 1.76 | 2.54 | 0.921 | 1.29 | 1.15 | 4.63 |
| O=[N+]([O-])C(Br)(CO)CO [Bronopol] | 1.36 | 1.03 | 1.02 | 0.825 | 0.735 | 1.59 |
| NCC1(CC(=O)O)CCCCC1 [Gabapentin HCl] | 0.807 | 0.703 | 0.806 | 0.665 | 0.483 | 0.892 |
| CC(C)[C@]12O[C@H]1[C@@H]1O[C@]13[C@]1(O[C@H]1C[C@H]1C4=C(CC[C@@]13C)C(=O)OC4)[C@@H]2O [Triptolide (PG490)] | 3.96 | 3.27 | 3.16 | 4.12 | 2.73 | 3.81 |
| CC(=O)O[C@H]1C[C@@H]2CC[C@@H]3[C@H](CC[C@@]4(C)[C@H]3C[C@H]([N+]3(C)CCCCC3)[C@@H]4OC(C)=O)[C@@]2(C)C[C@@H]1[N+]1(C)CCCCC1 [Pancuronium dibromide] | 1.41 | 0.916 | 0.532 | 0.954 | 0.518 | 1.42 |
| C[C@@H]1[C@H](O)[C@@H](C)/C=C/C=C/CC/C=C/C=C/C=C/C=C/[C@H](O[C@H]2O[C@@H](C)[C@H](O)[C@@H](N)[C@H]2O)C[C@@H]2O[C@](O)(C[C@@H](O)[C@H](O)CC[C@@H](O)C[C@@H](O)C[C@@H](O)CC(=O)O[C@H]1C)C[C@H](O)[C@H]2C(=O)O [Nystatin (Fungicidin)] | 1.05 | 1.12 | 1.4 | 0.85 | 1.2 | 1.06 |
| CC(=O)Nc1ccc(Cc2ccc(NC(C)=O)cc2)cc1 | 1.08 | 2.27 | 0.674 | 0.9 | 0.667 | 1.25 |
| CCOc1ccccc1-n1c(C(C)N2CCN(C(=O)COc3ccc(Cl)cc3)CC2)nc2ccccc2c1=O (stereo not drawn) [Erastin] | 3.85 | 1.31 | 1.34 | 3.12 | 1.68 | 2.13 |
| Cc1sc2c(c1C)C(c1ccc(Cl)cc1)=N[C@@H](CC(=O)OC(C)(C)C)c1nnc(C)n1-2 | 3.44 | 2.14 | 2.03 | 3.52 | 1.96 | 1.96 |
| CC[C@@H](CO)NC(=O)[C@@H]1C=C2c3cccc4c3c(cn4C)C[C@H]2N(C)C1 [Methysergide Maleate] | 0.845 | 0.577 | 0.772 | 0.909 | 0.822 | 1.34 |
| O=c1ccc2cc(O[C@@H]3O[C@H](CO)[C@@H](O)[C@H](O)[C@H]3O)c(O)cc2o1 [Esculin] | 0.808 | 0.729 | 0.922 | 0.993 | 0.624 | 1.29 |
| Cl[TeH]1(Cl)(Cl)OCCO1.N | 1.48 | 1.83 | 2.01 | 1.31 | 1.27 | 2.09 |
| COC[C@H]1OC(=O)c2coc3c2[C@@]1(C)C1=C(C3=O)[C@@H]2CCC(=O)[C@@]2(C)C[C@H]1OC(C)=O [Wortmannin] | 1.37 | 1.06 | 1.2 | 2.24 | 0.655 | 1.14 |
| N[C@@H](Cc1ccc(N(CCCl)CCCl)cc1)C(=O)O [Melphalan] | 2.91 | 2.76 | 1.19 | 2.75 | 2.72 | 2.13 |
| O=C(NCC1CCOCC1)c1cnc(Nc2ccc(Cl)cc2Cl)nc1C(F)(F)F | 0.865 | 1.09 | 1.36 | 3.43 | 1.64 | 3.11 |
| CC(C)OC(=O)[C@H](C)N[P@](=O)(CO[C@H](C)Cn1cnc2c(N)ncnc21)Oc1ccccc1 [Tenofovir Alafenamide (GS-7340)] | 1.71 | 1.16 | 1.44 | 1.85 | 2.92 | 1.58 |
| COc1ccc2c(c1)[nH]c1c(C)nccc12 [Harmine hydrochloride] | 1.41 | 1.17 | 1.13 | 1.58 | 1.06 | 1.25 |
| C[C@]12CC[C@H](O)CC1=CC[C@@H]1[C@@H]2CC[C@]2(C)C(=O)CC[C@@H]12 [Dehydroepiandrosterone (DHEA)] | 0.908 | 0.827 | 1.46 | 1.11 | 1.12 | 1.16 |
| C#C[C@]1(O)CC[C@H]2[C@@H]3CCC4=CC(=O)CC[C@]4(C)[C@H]3CC[C@@]21C [Ethisterone] | 1.07 | 0.836 | 1.58 | 0.721 | 0.747 | 1.06 |
| COC(=O)C1=CCCN(C)C1 [Arecoline] | 0.942 | 1.44 | 0.841 | 1.01 | 0.762 | 0.957 |
| Cc1cccc(Cc2c[nH]cn2)c1C [Detomidine HCl] | 1.46 | 0.895 | 1.16 | 0.994 | 1.89 | 1.34 |
| CC(=O)Nc1ccc(OC[C@](C)(O)C(=O)Nc2ccc([N+](=O)[O-])c(C(F)(F)F)c2)cc1 [Andarine] | 1.46 | 1.78 | 0.858 | 0.758 | 0.703 | 1 |
